FECH block – inhibitors of human ferrochelatase, primary screen, biochemical, purified FECH, Ni-mesoporphyrin absorbance. Ni-mesoporphyrin absorbance 550 nm. 3.3% of 20,000 active. Ferrochelatase, mitochondrial (Homo sapiens), P22830. calls only at 10 µM (by protocol);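 active = enzyme reaction rate more than 3 SD below the solvent-only control wells on the same plate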;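 also: lower slope than DMSO wells means FECH inhibition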
Target sequence (P22830 whole entry, looked up): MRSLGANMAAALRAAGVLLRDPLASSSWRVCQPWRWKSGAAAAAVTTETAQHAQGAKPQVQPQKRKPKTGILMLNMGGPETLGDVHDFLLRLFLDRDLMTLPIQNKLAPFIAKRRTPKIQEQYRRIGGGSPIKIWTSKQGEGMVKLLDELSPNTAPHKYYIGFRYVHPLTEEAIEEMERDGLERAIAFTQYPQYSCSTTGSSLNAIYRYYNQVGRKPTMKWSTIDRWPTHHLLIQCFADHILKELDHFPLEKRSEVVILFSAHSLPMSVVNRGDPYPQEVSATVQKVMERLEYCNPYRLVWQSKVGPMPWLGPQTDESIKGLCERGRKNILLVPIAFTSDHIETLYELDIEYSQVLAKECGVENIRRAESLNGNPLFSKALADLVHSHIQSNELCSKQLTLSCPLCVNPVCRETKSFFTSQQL
* = called active by the depositor; i = inactive; + = active, no number. Shown is part of a subset that was picked to be rich in hits.

SMILES	FECH block
CCn1nc(C)c(CCNC(=O)CC23CC4CC(CC(C4)C2)C3)c1C	i
Cc1cccc(C)c1NC(=O)CN1CCN(Cc2ccc(F)cc2Cl)S1(=O)=O	i
CCc1c(C)nc2ncnn2c1Sc1ccc(NC(=O)NCCc2ccccc2)cc1	+
COc1ccc(CNc2nc3nc(CN4CCCC4)cc(=O)n3[nH]2)cc1	+
O=C(CN1CCN(Cc2ccc(F)cc2Cl)S1(=O)=O)Nc1ccccc1Cl	i
Cc1cc(C(C(=O)O)N2CCN(c3nc4ccccc4o3)CC2)ccc1F (stereo not given)	i
Cc1ccc(Nc2nc(N3CCN(C)CC3)nc3c2cnn3-c2ccccc2)cc1	i
Cc1cccc(-c2nc3nc(CN4CCN(c5ccc(F)cc5)CC4)cc(=O)n3[nH]2)c1	i
CS(=O)(=O)NCCn1c(CCc2ccccc2)nc2cccnc21	i
Cc1ccsc1CN(C)C(=O)[C@@]12CC[C@@](C)(OC1=O)C2(C)C	i
Cc1ccc(S(=O)(=O)N2CCN(Cc3nc4cccnc4n3-c3ccccc3)CC2)cc1C	i
Cc1ccc(Cl)cc1NCc1cc(=O)n2[nH]c(NCc3ccccc3)nc2n1	+
COc1ccc(NC(=O)CN2CCN(Cc3cccc(C)c3)S2(=O)=O)cc1	+
COc1cccc(NC(=O)CN2CCCN(Cc3cccc(F)c3)S2(=O)=O)c1	i
O=C(O)c1[nH]ncc1CN1CCN(c2nsc3ccccc23)CC1	i
O=C(CN1CCN(Cc2ccccc2Cl)S1(=O)=O)NCc1ccccc1Cl	i
CCC1=C(c2ccc(OC)cc2)S(=O)(=O)N(CC(=O)Nc2cccc(SC)c2)C1=O	i
COc1cccc(NCc2cc(=O)n3[nH]c(NCc4ccccc4Cl)nc3n2)c1	+
CC(C)c1cc(CNCC(=O)NCc2ccccc2F)no1	i
Cc1ccccc1-c1nc2nc(CNc3ccc(Br)cc3)cc(=O)n2[nH]1	+
COc1ccc(NC(=O)COc2cc(C)nc(-c3ccc(C)cc3)n2)cc1OC	i
CCOC(=O)c1coc(N2C[C@H](O)[C@@H](N3CCOCC3)C2)n1	i
CCOC(=O)CCc1c(C)nc2nc(CNc3cccc(C(F)(F)F)c3)[nH]n2c1=O	+
COc1ccccc1C(=O)N(Cc1nc2nc(C)cc(C)n2n1)c1ccc(C)cc1	i
CCc1cc(C(C)NS(=O)(=O)NCc2ccccc2)on1 (stereo not given)	i
SMILES	FECH block
O=C(Nc1nc2n(n1)C(c1ccc(Cl)cc1)C=C(c1ccc(Cl)cc1)N2)c1cccnc1 (stereo not given)	+
COc1ccc(Nc2cc(C)nc(Nc3ccc(NC(=O)c4cccs4)cc3)n2)cc1	i
Cc1cccc(CN2CCCN(CC(=O)NC3CCCC3)S2(=O)=O)c1	i
Cc1nc(N(C)C)ncc1C(=O)NCc1noc(-c2c(F)cccc2F)n1	i
CCN(CC)S(=O)(=O)c1ccc2c(c1)nc(CN1CCN(S(=O)(=O)N(C)C)CC1)n2C	i
Cc1ccc(NC(=O)CN2CCCN(Cc3ccccc3)S2(=O)=O)cc1	i
CCCc1cnc(C)nc1N1CCN(Cc2cc(C(C)(C)C)n[nH]2)CC1	i
CCCc1cnc(C)nc1NC1CC(=O)N(C2Cc3ccccc3C2)C1 (stereo not given)	i
CSc1ccc(CN(C(=O)CC2=CCNCC2)C2CC2)cc1	i
COc1ccc(Nc2nc(NCCO)nc3c2cnn3-c2ccccc2)cc1	i
NCC1Cc2cc(-c3ccc4sc(N)nc4c3)cc(Cl)c2O1 (stereo not given)	i
CN(CCc1nc2ccccc2[nH]1)C(=O)c1cccc(-n2cccn2)c1	i
O=C(Cn1c(=O)oc2ccccc21)N1Cc2cnn(CCO)c2C1	i
Cn1ccnc1-c1ccc(NCCc2c[nH]c3ccccc23)nn1	i
COC(=O)[C@H]1C[C@@H](O)CCN1CCOCc1ccccc1	i
COc1ccc(N2C(=O)CCS2(=O)=O)cc1S(=O)(=O)Nc1cccc(C)c1C	i
CCc1ccc(NCc2cc(=O)n3[nH]c(NCc4ccc(Cl)cc4)nc3n2)cc1	i
CCc1ccc(C(=O)NCCn2c(C(F)(F)F)nc3cccnc32)cc1	i
Cc1ccc(-c2cc(N3CCN(S(=O)(=O)c4ccc(CC(C)C)cc4)CC3)ncn2)cc1	i
COc1cccc(S(=O)(=O)N2CCN(Cc3nc4cccnc4n3-c3cccc(F)c3)CC2)c1	+
Cc1c(C(=O)N2Cc3cnc(C(C)(C)C)nc3C2)cnc2ccnn12	i
COc1ccccc1Cn1c(CNS(=O)(=O)c2ccc(F)cc2)nc2cccnc21	i
Cc1ccc(NC(=O)CN2C(=O)CCc3cc(S(=O)(=O)N4CCCC4)ccc32)nc1	i
Cc1ccc(C)c(CN2CCCN(CC(=O)Nc3ccc(C)c(F)c3)S2(=O)=O)c1	i
COCCn1c(CCCC(=O)NC2CCCCC2)nc2cccnc21	i
SMILES	FECH block
CNC(=O)c1ccc(Cn2c(=O)c3cc(OC)c(OC)cc3n(CC(=O)NCCC(C)C)c2=O)cc1	+
CCOc1ccccc1NCc1cc(=O)n2[nH]c(NCc3ccccc3)nc2n1	i
CN1CCC(CNC(=O)c2ccc3c4c([nH]c3c2)CCCC4)C1 (stereo not given)	i
COCCN1CCC(C(=O)N2CCN(C)C3(CCN(C)CC3)C2)C1 (stereo not given)	i
CCCNCc1cc(=O)n2[nH]c(NCc3ccccc3)nc2n1	i
CCCn1c(CNS(=O)(=O)c2ccc(Cl)cc2)nc2cccnc21	i
Cc1ccc2c(c1)NC(=O)C2CC(=O)NCc1cn[nH]c1-c1cccs1 (stereo not given)	i
COCCn1c(CCCC(=O)NCc2ccccn2)nc2cccnc21	i
COc1ccc(C2C=C(c3ccccc3)Nc3nc(NS(=O)(=O)c4ccc(C)cc4)nn32)cc1 (stereo not given)	i
CCn1cc(-c2n[nH]c(=O)n2Cc2ccccc2)cn1	i
CCc1cc(Sc2ccc(NC(=O)c3cc(OC)cc(OC)c3)cc2)n2ncnc2n1	i
COc1ccc(C)cc1-n1cnnc1CCn1cccn1	i
Cc1cc(C)cc(NC(=O)CN2C(=O)CN(C)C(=O)c3ccccc32)c1	i
Clc1nc(-c2ccccc2CN2CCOCC2)ns1	i
O=C(c1ccccc1)N1CCN(C(=O)c2cccc3c2NCCC3)CC1	i
Cc1cccc(CN2CCCN(CC(=O)Nc3ccc(F)c(Cl)c3)S2(=O)=O)c1	+
CSc1nc(-c2ccc(Cl)cc2)c(C#N)c(N2CCCCC2C)n1 (stereo not given)	i
Cc1ccc(Cl)cc1NC(=O)CN1CCCN(Cc2ccccc2Cl)S1(=O)=O	+
CC(C)C1CN(c2cncc(C(=O)N3CCOCC3)n2)CCCN1CC1CC1 (stereo not given)	i
O=C1OCCN1c1ccccc1-n1cnnc1	i
CCN(CC)c1ncc(NS(=O)(=O)c2cccs2)cc1C(=O)O	i
CCN1C(SCC(=O)Nc2ccc(Cl)cc2F)=NS(=O)(=O)c2ccccc21	+
COCCNC(=O)c1cc(N2CCC3(CCCN(C)C3=O)C2)ccn1 (stereo not given)	i
CN(CCc1ccccc1)C1(C(=O)N2CC(O)C2)Cc2ccccc2C1	i
CCOc1ccccc1NCc1nc2nc3c(c(=O)n2[nH]1)CCC3	i
O=S(=O)(NCCc1csc(-c2ccncc2)n1)NCc1ccccc1	+
COc1ccccc1C(=O)Nc1cccc(OCc2cc(=O)n3ccc(C)cc3n2)c1	+
